The whole screen tested about 16,000 compounds, of which about 5,100 (32%) were called active. About 25% were inconclusive and are not listed. Calls come from the whole dose curve; as a rule, active = well fitted curve in the direction sought with a large enough effect; inconclusive = small, poorly fitted or top-dose-only effect, or effect the other way; inactive = no such curve, though single readings can be large or run the other way. The list shows a part of the results.
Biological target: Cytochrome P450 3A4 (Homo sapiens) (UniProt P08684)
Assay: Cytochrome panel assay with activity outcomes
Settings: recombinant CYP, pro-luciferin dealkylation, luminescence, p450-cyp3a4; series mostly up to 57.1 µM; activity, negative = inhibition: at the top concentration
% is set by controls: 0 for no effect and ±100 for the full control effect.

Sequence of Cytochrome P450 3A4 (Homo sapiens) (P08684 whole entry, looked up): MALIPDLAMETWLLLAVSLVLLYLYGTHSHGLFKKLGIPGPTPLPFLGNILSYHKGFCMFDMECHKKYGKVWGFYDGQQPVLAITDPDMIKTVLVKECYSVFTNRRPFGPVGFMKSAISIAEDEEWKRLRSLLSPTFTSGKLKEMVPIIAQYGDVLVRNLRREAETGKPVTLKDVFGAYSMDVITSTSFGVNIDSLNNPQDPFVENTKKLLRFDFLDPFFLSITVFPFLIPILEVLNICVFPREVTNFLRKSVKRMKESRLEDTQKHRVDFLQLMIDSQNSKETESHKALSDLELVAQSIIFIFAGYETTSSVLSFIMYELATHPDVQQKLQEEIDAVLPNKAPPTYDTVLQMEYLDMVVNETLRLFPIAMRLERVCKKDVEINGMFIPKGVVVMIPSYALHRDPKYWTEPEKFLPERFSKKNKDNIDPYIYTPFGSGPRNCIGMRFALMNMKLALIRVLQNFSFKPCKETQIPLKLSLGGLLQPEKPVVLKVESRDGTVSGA

activity, negative = inhibition, inactive:
CCOC(=O)CSC1=C(C#N)C(c2sccc2C)C(C(C)=O)=C(C)N1 (configuration not stated) 19% [at 2.29 µM], NCCNc1ncnc2ccc(Cl)cc12 -27.5% [at 11.4 µM], Cc1cc(C(=O)Nc2c(C)n(C)n(-c3ccccc3)c2=O)c2ccccc2n1 -18.9%, CCCS(=O)(=O)N1CCCC(C(=O)NCCCOCC)C1 (configuration not stated) -4.59%, CCOC(=O)CC1NC(=O)c2ccccc21 (configuration not stated) 6.92%, O=C(CCN1C(=O)c2ccccc2C1=O)Oc1ccc2ccccc2c1 -16.5%, O=C(O)C[C@H]1OCC=C2C[N@@+]3([O-])CC[C@]45c6ccccc6N[C@@H]4[C@@H]1[C@H]2C[C@H]53 -0.0687% [at 11.4 µM], COc1ccc2cc(C(=O)Nc3ccc(F)cc3)sc(=O)c2c1OC -4.97% [at 2.29 µM], Cc1ccc(NC(=O)C2CCN(S(C)(=O)=O)CC2)cc1 0.664% [at 2.29 µM], O=C(O)COc1ccc(-c2nccc(-c3cccs3)n2)cc1 -28.8%, COc1ccc(Nc2ncc(C(=O)N3CCN(Cc4ccccc4)CC3)c3ccccc23)cc1 -29.5% [at 2.29 µM], COc1cccc2cc3c(=O)oc4ccccc4c3nc12 -6.03% [at 2.29 µM], Cc1sc(NC(=O)/C=C/c2ccc(C(C)C)cc2)c(C#N)c1C -11.7%, CO/N=C(\C(=O)N[C@@H]1C(=O)N2C(C(=O)O)=C(COC(N)=O)CS[C@@H]12)c1ccco1 18.5% [at 25.6 µM], O=C(NCCN1CCN(Cc2ccccc2)CC1)C1CC(=O)N(C2CCCC2)C1 (configuration not stated) -22.2%, CCCCCCN1Cc2ccccc2C1 -12.8%, O=C1[C@H]2[C@H]3[C@H](O)[C@H](O)C/C(=N/OC[C@@H](O)COCc4ccco4)[C@@H]3CC[C@@H]2C(=O)N1C[C@@H]1CCCO1 -23.9% [at 11.4 µM], N=C(N)SCC(=O)O -3.45% [at 11.4 µM], COc1ccc(Sc2nc3ccccc3n3c(C(F)(F)F)nnc23)cc1 -0.72% [at 11.4 µM], c1ccc(CSc2nnc([C@@H]3CCCN3)o2)cc1 -4.35% [at 11.4 µM], Oc1c(Cl)cc(C(c2cc(Cl)c(O)c(Cl)c2)C(c2cc(Cl)c(O)c(Cl)c2)c2cc(Cl)c(O)c(Cl)c2)cc1Cl -26.2% [at 11.4 µM], Cc1ccc(C(=O)CSc2nc(C)cc(=O)[nH]2)cc1 -13.8%, Cc1noc(C)c1C(=O)N1CCC2(CCN(C(=O)NC(C)C)CC2)CC1 -8.24%, Cc1oc(-c2cccc(Cl)c2)[n+]([O-])c1C 1.66%, CN1C(C(=O)Nc2ccccn2)=C(O)c2sccc2S1(=O)=O -6.16% [at 25.6 µM], Cc1sc2ccccc2[n+]1CCC(=O)O -6.82% [at 11.4 µM], O=C(c1ccccc1)c1nn(-c2ccccc2)c(=O)cc1C(F)(F)F 32.3%, CCCCCCC/C=C\CCCCCCCCC(=O)O -7.01%, CC[N+](CC)(CC)CCOc1ccc(/C=C\c2ccccc2)cc1 -9.87%, CCN(CC)C(=O)c1cc2cc([N+](=O)[O-])ccc2s1 20.4% [at 11.4 µM], Cc1onc(-c2c(F)cccc2Cl)c1C(=O)N[C@H]1C(=O)N2[C@H]1SC(C)(C)[C@H]2C(=O)O -12.4% [at 25.6 µM], CC1CN(C(=S)NC(=O)c2ccc([N+](=O)[O-])cc2)CC(C)O1 (configuration not stated) 2.57% [at 2.29 µM], COc1ccc2c(c1OC)C(=O)OC2Nc1ncccc1C (configuration not stated) -2.44% [at 2.29 µM], CC1(C)OC[C@@H]2O[C@H](n3cnc4c(N)nc(Cl)nc43)[C@@H](OS(C)(=O)=O)[C@@H]2O1 -4.98% [at 11.4 µM], N#Cc1ccc(OC(=O)c2ccc(N=C(N)N)cc2)cc1 -10.9% [at 11.4 µM], COc1ccccc1N1CCN(CCCCNC(=O)c2ccc3ccccc3c2)CC1 -28% [at 25.6 µM], CC(CC(=O)O)(CC(=O)O)C(=O)O -8.15% [at 11.4 µM], CCOC(=O)C1=C(C)NC(=O)NC1c1ccoc1 (configuration not stated) 15% [at 2.29 µM], O=[N+]([O-])c1ccc(CSCc2ccc(Cl)cc2)cc1 -19.8% [at 11.4 µM], Cc1c(NC(=O)Nc2c(Cl)cccc2Cl)c(=O)n(-c2ccccc2)n1C 4.74% [at 11.4 µM], CC(C)(C)c1onc(OCP(=O)(O)O)c1C[C@@H](N)C(=O)O -6.88%, O=C(Cn1c(C(F)(F)F)nc2ccccc21)c1ccccc1 -8.98%, Cc1ccc(-n2ccnc2SCC(=O)N(CC(C)C)C2CCS(=O)(=O)C2)c(C)c1 (configuration not stated) -16.9% [at 2.29 µM], C[C@@H]1CCC[C@H](C)N1NC(=O)c1ccc(Cl)c(S(N)(=O)=O)c1 -15.3% [at 25.6 µM], O=C1CC(N2CCN(CCc3ccccn3)CC2)C(=O)N1c1ccc(Cl)cc1 (configuration not stated) -14.5%, CCc1nnc(NC(=O)c2c(C)nn(-c3ccccc3)c2Cl)s1 4.89% [at 2.29 µM], C#CCCCO/N=C1/[C@H]2O[C@@H]2[C@@H](O)[C@H]2[C@H]1CCn1c(=O)n(Cc3cc4c(cc3Cl)OCO4)c(=O)n12 -10.8% [at 11.4 µM], O=[N+]([O-])c1cccnc1N1CCCCC1 -1.84%, CCCCSCc1nc2nc(Cl)c(Cl)nc2[nH]1 -27.9% [at 11.4 µM], O=C(O)c1c[nH]c2cc(OCc3ccccc3)ccc2c1=O -10.2% [at 11.4 µM], CC(=O)OC[C@@H]1O[C@@H](O/N=C2/C[C@@H](O)[C@@H](O)[C@@H]3[C@@H]4C(=O)N(C(C)(C)C)C(=O)[C@H]4CC[C@@H]23)[C@H](OC(C)=O)[C@H](OC(C)=O)[C@@H]1OC(C)=O -3.46% [at 11.4 µM], O=C(/C=C/c1ccccc1)N1CCN(Cc2nc3ccccc3c(=O)[nH]2)CC1 -25.9%, Cc1ccc2ncc([N+](=O)[O-])n2c1 12.5%

AC50, active:
CCc1n[nH]c(=S)n1/N=C/c1ccc2c(c1)OCO2 14.1 µM, COc1ccc2[nH]cc(CCNc3cc(-c4ccccc4OC)ncn3)c2c1 6.31 µM, COc1cccc(C(=O)N(Cc2ccccc2)Cc2cc3cc4c(cc3[nH]c2=O)OCCO4)c1 3.98 µM, O=C(/C=C\c1ccc2c(c1)OCO2)c1ccc(F)cc1 3.16 µM, Cc1nc2ccccn2c1/C(O)=C1\C(=O)C(=O)N(CCCn2ccnc2)C1c1ccncc1 (configuration not stated) 11.2 µM, CCCNC(=O)OC[C@@H]1O[C@H](CCO/N=C(\C)CCC(=O)OC[C@@H]2O[C@H](c3ccccc3)C=C[C@@H]2Oc2ccc(OC)cc2)C=C[C@@H]1Oc1ccc(OC)cc1 5.01 µM, O=C(CN(Cc1ccccc1Cl)C(=O)c1ccc(CN2CCOCC2)o1)NCC1CCCO1 (configuration not stated) 12.6 µM, Cc1ccc(OCC(=O)Nc2ccccc2N2CCOCC2)c(C)c1 14.1 µM, Nc1ccccc1SCc1csc(-c2ccc(Cl)cc2)n1 1 µM, CCOC(=O)C1(S(=O)(=O)c2ccc(Cl)cc2)CCN(Cc2ccc(Cl)cc2)CC1 7.08 µM, O=C1CC(c2ccc3c(c2)OCO3)Sc2nc3ccccc3n21 (configuration not stated) 2.51 µM, COC(=O)C/C=C\[C@@H](C)[C@@H](/C=N\O[C@@H](C)c1cn([C@H](CO)Cc2ccccc2)nn1)OC 3.98 µM, CC(=O)NCCNc1nc(-c2ccc3c(c2)OCO3)nc2ccccc12 3.98 µM, COC(=O)C1=C(NC(=O)c2ccc(C)c(C)c2)CCS1 28.2 µM, CC1(C)CC(=O)C2=C(C1)N(Cc1cccnc1)C(=O)C2(NC(=O)c1cccnc1)C(F)(F)F (configuration not stated) 12.6 µM, CCC(=O)Nc1cccc(-c2nnc(-c3cccc(NC(=O)CC)c3)o2)c1 14.1 µM, CC(Sc1ccc2c(c1)OCCO2)C(=O)Nc1ncc(Cl)cc1Cl (configuration not stated) 14.1 µM, O=S(=O)(c1ccccc1)N1CCC[C@@]2(CCN(c3ccccc3)C2)C1 5.01 µM, COC(=O)[C@@]1(Cc2ccc(OC)cc2)[C@H]2c3cc(C(=O)N4CCCC4)n(CCc4c[nH]c5cc(F)ccc45)c3C[C@H]2CN1C(=O)c1ccccc1 1.26 µM, CCCCCOC(=O)c1c(N)n(CCOC)c2nc3ccccc3nc12 8.91 µM, Cc1nc(SCC(=O)NCCc2ccc(Cl)cc2)nc(C)c1C 2 µM, N#CCCn1cc(/C=N/O)c(-c2ccc(Cl)cc2)n1 12.6 µM, Cc1ccc(OCCNC(=O)c2cc(-n3cnnc3)ccc2Cl)cc1C 7.94 µM, COc1cc(CNCc2cccs2)ccc1OCC(=O)NC(C)(C)C 4.47 µM, COc1ccccc1-c1ccc2ncnc(NCc3cccnc3)c2c1 0.631 µM, COc1ccc(S(=O)(=O)N2CCN(CC(=O)Nc3cccc(F)c3)CC2)cc1 7.94 µM, Brc1ccc(C2=Nn3c(nnc3-c3cccnc3)SC2)s1 3.55 µM, COC(=O)c1cc(NC(=O)N2c3ccccc3Sc3ccccc32)cc(C(=O)OC)c1 7.94 µM, COc1cc2nc(N3CCN(C(=O)OCc4ccccc4)[C@H](C(=O)NC(C)(C)C)C3)nc(N)c2cc1OC 3.98 µM, Cc1[nH]c2c(C)cccc2c1CCNC(=O)c1ccc2c(c1[N+](=O)[O-])C(=O)c1ccccc1C2=O 3.16 µM, O=S(=O)(c1cnccc1N1CCN(CCO)CC1)N1CCCC1 3.98 µM, COc1ncc2nc(-c3cn(C)c4ccccc34)c(=O)n(C)c2n1 5.01 µM, Cc1ccc2nc(-c3ccccc3)cc(C(=O)NCCCn3ccnc3)c2c1 0.562 µM, N#Cc1cccc(-c2nccc(-n3ccnc3)n2)c1 2.51 µM, COc1ccc2[nH]cc(CCNc3ncnc4ccc(-c5ccoc5)cc34)c2c1 3.98 µM, CCN(CC)c1ccc(C(=O)OCc2cc(=O)oc3cc(O)ccc23)cc1 6.31 µM

AC50, inactive:
Cc1nonc1NC(=O)N1CCCC1, Cc1cccc(OCCn2c(S(=O)(=O)O)nc3ccccc32)c1, Clc1cccc(Cl)c1NC1=NCCN1
